# Screening results deposited in PubChem by National Center for Advancing Translational Sciences (NCATS).
# Compounds with a hit are over-represented: about 17% of the library has one in this group of screens.
# TDP1 inh: TDP1 (human) enzyme inhibition; AID 485290; recombinant TDP1, AlphaScreen DNA substrate cleavage; Potency, µM (doses to about 130 µM), inactives show top-dose activity change, negative = inhibition, actives largely listed as inhibitors; 350,000 tested, 0.28% active; also: % is scaled to controls: 0 for no effect and ±100 for the full control effect; nearly all actives have a fitted effect of over 40% in size
#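 Recombinant E. coli-expressed Tdp1 (1 nM) preincubated with compound 15 min at RT, then 5'-biotin/3'-phosphotyrosine-FITC DNA substrate (15 nM) added for 5 min. AlphaScreen beads (10 ug/ml) added, 10 min RT; tyrosine-FITC cleavage read as signal loss.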
# DT40 TDP1 no CPT: qHTS for Inhibitors of human tyrosyl-DNA phosphodiesterase 1 (TDP1): qHTS in cells in absence of CPT; 420,000 tested, 15% active; Potency, µM (highest dose often 46.2 µM), inactives show at the top dose activity change, negative = growth inhibition, actives largely listed as inhibitors; DT40 Tdp1-/- hTDP1 cells, no CPT, ATP luminescence, 48 h; also: % is scaled to controls: 0 for no effect and ±100 for the full control effect; nearly all actives have a fitted effect of over 55% in size
#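 DT40 Tdp1-/-;hTDP1 cells, no CPT (DMSO vehicle only), 400 cells/well; compounds pin-transferred; ≥48 hr, 37 °C; CellTiter-Glo 30 min RT dark, luminescence read.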
# ClpP mod: qHTS Assay for Activators of ClpP; purified B. subtilis ClpP, FRET peptide cleavage, 20 min; Potency, µM (highest dose often 57.5 µM), for the others: top-dose activity change, negative = active; 340,000 tested, 1.9% active; AID 651965, 2013; ATP-dependent Clp protease proteolytic subunit (Bacillus subtilis (strain 168)), P80244; active = well fitted falling curve with a large enough effect; inconclusive = small, poorly fitted or top-dose-only effect; inactive = no such curve, though single readings can be large or run the other way; also: the source files actives as falling curves though it sought activators and does not explain the sign; nearly all actives have a fitted effect of over 65% in size
#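 ClpP 10 microg/mL final, pH 8 Tris/KCl buffer with BSA, glycerol, Tween-20; compound pinned in; FRET-FV substrate; RT 20 min; Ex320/Em430; ΔFRET vs ADEP 5.8 microM, DMSO, no enzyme.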
# DT40 TDP1 CPT: growth inhibition of DT40 Tdp1-/-;hTDP1 cells with camptothecin (screen for TDP1 inhibitors) | chicken DT40 Tdp1-/-;hTDP1 cells + 20 nM CPT, ATP luminescence, 48 h | AID 686979 | Potency, µM (series often up to 46.2 µM), for the others: top-dose activity change, negative = growth inhibition, actives largely listed as inhibitors | 420,000 tested, 12% active; also: % is scaled to controls: 0 for no effect and ±100 for the full control effect; nearly all actives have a fitted effect of over 55% in size
#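 Cell growth measured by CellTiter-Glo luminescence after a minimum 48 h, 37 C compound exposure with 20 nM CPT in Tdp1-knockout DT40 cells stably expressing hTDP1, seeded 400/well; qHTS titration format.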
# * = called active by the depositor; ? = inconclusive; . = no result shown; [ ] = remark or other dose. Unless noted, calls follow the shape of the dose curve; as a rule, active = well fitted curve in the direction sought with a large enough effect; inconclusive = small, poorly fitted or top-dose-only effect, or another doubt; inactive = no such curve, though single readings can be large; an effect the other way counts as inactive or inconclusive. Potency is read from the fitted curve at half-maximal effect.
SMILES,TDP1 inh,DT40 TDP1 no CPT,ClpP mod,DT40 TDP1 CPT
Cc1cc(C)c(OCC(=O)N2CC=C(c3ccccc3)CC2)c(C)c1,-7.4%,8.3%,-5.8%,-12.9%
CCOC(=O)C1=CCN(S(=O)(=O)c2cccc(Cl)c2)C1c1cccc(C)c1 (stereo not drawn),.,18.4µM*,0.6%,?
CCN(CC)C(=O)/C(=C\c1ccc(Br)cc1)NC(=O)c1ccccc1OC,1.0%,14.6µM*,0.1%,?
CCC(=O)Nc1cccc(C(=O)c2ccccc2)c1,7.7%,-9.5%,-0.2%,-17.0%
CCCn1c2ccccc2c2cnn(CC(=O)NCCc3cc(OC)ccc3OC)c(=O)c21,3.7%,16.4µM*,?,?
COCC(=O)N1CCc2cc(OC)c(OC)cc2C1COc1ccc2c(C)cc(=O)oc2c1 (stereo not drawn),-2.9%,?,?,-27.1%
COc1ccc(Cl)cc1NC(=O)c1nnn(CC(=O)Nc2cc(C)cc(C)c2)c1N,0.1%,2.3%,-7.1%,-28.8%
CCOC(=O)C1CCN(C(=O)Nc2ccc3nc(C)c(C)nc3c2)CC1,-2.6%,?,12.6µM*,3.6%
C(=N\Nc1nc(-c2ccccc2)cs1)/c1ccncc1,7.2%,?,.,-24.4%
COc1ccccc1NC(=O)CNC(c1ccccc1)c1ccccc1,-18.5%,?,.,?
CCC(C(=O)NCCc1ccc(SC)cc1)n1nc(C)c2c(C)n(-c3ccc(C)cc3)nc2c1=O (stereo not drawn),0.0%,16.4µM*,-0.1%,13µM*
O=C(CCCOc1ccccc1)Nc1cccc(S(=O)(=O)N2CCCCCC2)c1,0.1%,-21.9%,1.3%,-25.9%
CC(C)(C)c1ccc(NC(=O)c2c(F)cccc2Cl)cc1,-7.6%,3.26µM*,1.2%,10.3µM*
CCOC(=O)c1c(-c2ccc(F)cc2)csc1NC(=O)CN1C(=O)NC2(CCCCC2C)C1=O (stereo not drawn),4.5%,?,4.0%,20.6µM*
O=C(NCC1CCCO1)c1cccc(NS(=O)(=O)c2ccc(Br)cc2)c1 (stereo not drawn),1.3%,?,-1.9%,-2.6%
O=C(Nc1ccc2c(c1)CCC2)c1cc(=O)[nH]c2ccccc12,2.4%,-17.7%,.,-13.0%
COc1ccccc1C1C(C(=O)c2ccco2)=C(O)C(=O)N1c1cc(C)on1 (stereo not drawn),3.7%,?,1.3%,?
CC(C)c1ccc(NC(=O)CSC2=Nc3ccccc3C3=NC(CCC(=O)NCc4cccs4)C(=O)N23)cc1 (stereo not drawn),-0.5%,25.9µM*,-3.6%,23.1µM*
COc1ccc2oc(C)c(C(=O)c3ccccc3)c2c1,.,?,.,-2.2%
CC(=O)c1c(C)oc2ccc(N(C(=O)c3ccncc3)S(=O)(=O)c3ccc(C)cc3C)cc12,.,.,1.0%,.
COc1ccc(Nc2cc(C(=O)NCCCN3CCOCC3)c3ccccc3n2)c(OC)c1,7.8%,-24.5%,-0.3%,-3.7%
COc1ccc(S(=O)(=O)N2CCCN(Cc3cccc(F)c3)CC2)cc1,2.0%,?,-1.2%,20.6µM*
CCOc1cc(CNC(=O)CCCn2c(=O)c3cccn3c3cccnc32)cc(OCC)c1OCC,-2.6%,23.1µM*,-19.0%,?
CC(C)c1ccc(NC(=O)c2cccc3c2C(=O)N(C2CCCCC2)C3)cc1,0.0%,-8.0%,0.4%,1.9%
O=C(N/N=C/c1ccco1)c1cccc(N2CCCC2=O)c1,.,-23.2%,28.2µM*,-16.1%
SMILES,TDP1 inh,DT40 TDP1 no CPT,ClpP mod,DT40 TDP1 CPT
COc1ccc(CNc2ccnc(-c3ccccc3Cl)n2)c(OC)c1,.,23.1µM*,.,?
CCOc1ccc(S(=O)(=O)N2CCN(C(=O)c3cc(C4CC4)nn3-c3ccccc3)CC2)cc1,7.5%,18.4µM*,-2.0%,20.6µM*
COCCCNc1nc2c(-c3ccccc3)nnn2c2ccccc12,-3.8%,?,-8.8%,-21.9%
CC(=O)c1ccc(NC(=O)C2(c3ccccc3)CCOCC2)cc1,.,-18.5%,1.2%,-13.6%
CCCn1c(NC(=O)CSCC(=O)Nc2cc(C)on2)nc2ccccc21,.,?,-6.4%,-21.7%
COc1ccc(N2CC(C(=O)Nc3nnc(Cc4ccccc4)s3)CC2=O)cc1 (stereo not drawn),2.8%[0.0935 µM],-8.6%,.,-4.1%
CCN(C(=O)Cn1c(=O)oc2cc(Cl)ccc21)c1cccc(C(F)(F)F)c1,2.9%,-24.8%,-0.3%,?
CCCCn1c(SCC(=O)N2CCN(c3ccccc3)CC2)nc2ccsc2c1=O,7.3%,?,-1.2%,11.6µM*
COc1cccc(NC(=S)NCc2ccccc2)c1,.,?,0.2%,-7.4%
CCCn1c(NC(=O)c2cccc(C)c2C)nc2ccccc21,5.2%,14.6µM*,2.7%,13µM*
NC(Cc1ccc(C(F)(F)F)cc1)c1csc(Nc2ccc(C(=O)NCc3ccco3)cn2)n1 (stereo not drawn),.,?,-25.9%,14.6µM*
CCOC(=O)Cn1c(=NC(=O)c2sc3ccccc3c2Cl)sc2cc(S(N)(=O)=O)ccc21,0.6%,-15.0%,?,-4.8%
O=c1ccn([C@@H]2O[C@H](CNCc3ccccc3OCc3ccc(Cl)cc3Cl)[C@@H](O)[C@H]2O)c(=O)[nH]1,.,?,-20.7%,20.6µM*
CC(C)COc1ccc(C(=O)Nc2cccc(-c3nc4ccccc4[nH]3)c2)cc1,2.2%[12.3 µM],20.6µM*,?,18.4µM*
COc1ccccc1-n1cc(CN2CCN(CC=C(C)C)C(CCO)C2)cn1 (stereo not drawn),.,0.3%,-2.8%,-0.2%
CN1CCN(CC(=O)N2c3ccccc3C(C)(c3ccccc3)CC2(C)C)CC1 (stereo not drawn),-1.1%,18.4µM*,1.1%,16.4µM*
Cc1cc(C)cc(NC(=O)N2CCC(CN3CCCCCC3)CC2)c1,3.7%,?,0.7%,-50.2%
COC(=O)c1ccccc1NC(=O)c1ccc(COc2ccc(C)c(C)c2)o1,-7.0%,13µM*,?,?
COc1ccccc1CC(=O)Nc1ccc(C(=O)N2CCCCC2)cc1,1.9%,-5.3%,-16.8%,-23.8%
Cc1ccc(NC(=O)Nc2ccccc2OCc2cc(=O)n3ccccc3n2)c(Cl)c1,5.4%,-20.3%,-12.8%,-7.7%
CC1=NOC(=O)/C1=C\c1ccc(-c2cccc(Cl)c2)o1,1.0%,5.17µM*,?,5.8µM*
COc1ncc2nc(-c3cn(C)c4ccccc34)c(=O)n(CCc3ccccc3)c2n1,.,7.1%,.,10.2%
